According to PubChem BioAssay (Tox21):
“And” between values parts separate entries of the source, which are not always exact repeats. Identical values can stand only once. The source made the active and inactive calls. The call rests on the fitted dose curve; in most records, active means well fitted curve in the direction sought with a large enough effect in the repeat runs; inconclusive means weak or mixed curves; inactive means flat fitted curve, though single readings scatter.

test: qHTS assay to test for compound auto fluorescence at 590 nm (red) in HEK293 cell free culture (AID 720683); settings: cell-free medium autofluorescence, Ex540/Em590 red; series mostly up to 91.3 µM; fluorescence, % of fluorescent control: at the top concentration
In short: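 Tox21 10K library compounds were pinned into cell-free DMEM with 10% FBS and fluorescence was read at excitation 540 nm. Activity is expressed as Rose Bengal sodium equivalency.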
On the % scale 0 is the no-effect control and ±100 the full control effect.

Compound	fluorescence, % of fluorescent control	outcome
OCCC1CCCCN1 (stereo not given)	-0.0546% (inactive)	–
Oc1ccc(Sc2ccc(O)cc2)cc1	-0.0147% (inactive)	–
CCCC[C@H]1CN(CC2CCOCC2)C(=O)OC12CCN(C1(C)CCN(C(=O)c3c(C)ncnc3C)CC1)CC2	-0.0539% (inactive)	–
O=C(O)COC(=O)Cc1ccccc1Nc1c(Cl)cccc1Cl	-0.172% [at 18.6 µM] (inactive)	–
Cc1cc(C)c(S(=O)(=O)O)cc1N=Nc1cc(S(=O)(=O)O)c2ccccc2c1O	0.934% (inactive)	–
c1ccc(OCc2ccc(CCCN3CCOCC3)cc2)cc1	0.512% [at 46 µM] (inactive)	–
NC(N)=NN=C(/C=C/c1ccc([N+](=O)[O-])o1)/C=C/c1ccc([N+](=O)[O-])o1	-0.0415% [at 46 µM] (inactive)	–
Cc1ccccn1	–	inactive
CCCCCCOC(=O)CCC	-0.0196% (inactive)	–
COc1cc(C(C)(C)C)c(O)c(C(C)(C)C)c1	0.533% (inactive)	–
COCCCCCCCCOCCC[Si](C)(O[Si](C)(C)C)O[Si](C)(C)C	0.0816% (inactive)	–
CC(Cc1cccc(C(F)(F)F)c1)NCCOC(=O)c1ccccc1 (stereo not given)	-0.328% [at 46 µM] (inactive)	–
O=C(/C=C/c1ccc(O)c(O)c1)O[C@@H]1C[C@](O)(C(=O)O)C[C@@H](O)[C@H]1O	1.36% [at 95.7 µM] (inactive)	–
O=C1[C@H](CC[C@H](O)c2ccc(F)cc2)[C@@H](c2ccc(O)cc2)N1c1ccc(F)cc1	-0.187% [at 46 µM] (inactive)	–
NC[C@H]1O[C@H](O[C@H]2[C@H](O)[C@@H](O[C@H]3O[C@H](CO)[C@@H](O)[C@H](N)[C@H]3O)[C@H](N)C[C@@H]2N)[C@H](O)[C@@H](O)[C@@H]1O	0.0769% [at 18.6 µM] (inactive) and -0.256% [at 3.72 µM] (inactive)	–
CC(C)(C)c1cc(O)c(C(C)(C)C)cc1O	0.0947% (inactive)	–
CCOC(=O)[C@H](CCc1ccccc1)N[C@H]1CCc2ccccc2N(CC(=O)O)C1=O	-0.208% [at 46 µM] (inactive)	–
C=C(C)C(=O)OCCN(C)C	-0.0299% (inactive)	–
S=C(S)NCCNC(=S)S	-0.467% (inactive)	–
Cc1ccc(C(C)c2ccc(C)c(C)c2)cc1C	0.0622% (inactive)	–
CCCCOC(=O)/C=C\C(=O)OCCCC	-0.0748% [at 95.7 µM] (inactive)	–
CC(C)(C)C1CCCCC1O (stereo not given)	0.175% (inactive)	–
O=C(O)Cc1cc(I)c(Oc2ccc(O)c(I)c2)c(I)c1	–	inactive
CN1CCC(=C2c3ccccc3C=Cc3ccccc32)CC1	-0.189% [at 46 µM] (inactive)	–
N[C@H]1C(O)O[C@H](CO)[C@H](O)[C@@H]1O (stereo not given in full)	0.0208% (inactive)	–
Cc1cccc(C(C)(C)C)c1O	0.0003% (inactive)	–
C=Cc1c(C)c2cc3[nH]c(cc4nc(cc5nc(cc1[nH]2)C(C)=C5CCC(=O)O)C(CCC(=O)O)=C4C)c(C)c3C=C	-0.0234% [at 46 µM] (inactive)	–
NC(=S)N/N=C/c1cccnc1	0.117% [at 46 µM] (inactive)	–
CCOc1cc(OCC)c(C(=O)CCC(=O)O)cc1OCC	-0.3% [at 46 µM] (inactive)	–

test: qHTS assay to test for compound auto fluorescence at 590 nm (red) in HepG2 cell free culture (AID 720684); settings: cell-free medium autofluorescence, red 540/590 nm; series mostly up to 91.3 µM; fluorescence, % of Rose Bengal: at the top concentration
In short: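 Red fluorescence (540 nm excitation, 590 nm emission) was measured after compound transfer into cell-free MEM supplemented with 10% FBS. Values are equivalencies against Rose Bengal sodium.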

Compound	fluorescence, % of Rose Bengal	outcome
OCCC1CCCCN1 (stereo not given)	-0.203% (inactive)	–
Oc1ccc(Sc2ccc(O)cc2)cc1	-0.285% (inactive)	–
CCCC[C@H]1CN(CC2CCOCC2)C(=O)OC12CCN(C1(C)CCN(C(=O)c3c(C)ncnc3C)CC1)CC2	0.0492% (inactive)	–
CN1CCC(OC(c2ccccc2)c2ccccc2)CC1	0.0772% [at 18.6 µM] (inactive)	–
c1ccc(OCc2ccc(CCCN3CCOCC3)cc2)cc1	-0.314% [at 46 µM] (inactive)	–
N#Cc1c(F)cccc1F	-0.509% (inactive)	–
NC(N)=NN=C(/C=C/c1ccc([N+](=O)[O-])o1)/C=C/c1ccc([N+](=O)[O-])o1	0.0215% [at 46 µM] (inactive)	–
Cc1ccccn1	–	inactive
NC1CCN(c2nc3c(cc2F)c(=O)c(C(=O)O)cn3-c2ccc(F)cc2F)C1 (stereo not given)	0.0202% [at 46 µM] (inactive)	–
CCCCCCOC(=O)CCC	0.0146% (inactive)	–
COc1cc(C(C)(C)C)c(O)c(C(C)(C)C)c1	-0.203% (inactive)	–
CC(C)c1cccc(C(C)C)c1NC(=O)NS(=O)(=O)c1cc(C(C)(C)O)co1	0.0226% (inactive)	–
COCCCCCCCCOCCC[Si](C)(O[Si](C)(C)C)O[Si](C)(C)C	0.142% (inactive)	–
O=C1[C@H](CC[C@H](O)c2ccc(F)cc2)[C@@H](c2ccc(O)cc2)N1c1ccc(F)cc1	0.206% [at 46 µM] (inactive)	–
NC[C@H]1O[C@H](O[C@H]2[C@H](O)[C@@H](O[C@H]3O[C@H](CO)[C@@H](O)[C@H](N)[C@H]3O)[C@H](N)C[C@@H]2N)[C@H](O)[C@@H](O)[C@@H]1O	-0.276% [at 18.6 µM] (inactive) and 0.0159% [at 3.72 µM] (inactive)	–
CC(C)(C)c1cc(O)c(C(C)(C)C)cc1O	0.0149% (inactive)	–

Compound	fluorescence, % of Rose Bengal	outcome
CCOC(=O)[C@H](CCc1ccccc1)N[C@H]1CCc2ccccc2N(CC(=O)O)C1=O	0.0325% [at 46 µM] (inactive)	–
C=C(C)C(=O)OCCN(C)C	0.0372% (inactive)	–
Cc1ccc(C(C)c2ccc(C)c(C)c2)cc1C	0.0275% (inactive)	–
CCCCOC(=O)/C=C\C(=O)OCCCC	-0.0172% [at 95.7 µM] (inactive)	–
O=C(O)Cc1cc(I)c(Oc2ccc(O)c(I)c2)c(I)c1	–	inactive
CN1CCC(=C2c3ccccc3C=Cc3ccccc32)CC1	-0.173% [at 46 µM] (inactive)	–
N[C@H]1C(O)O[C@H](CO)[C@H](O)[C@@H]1O (stereo not given in full)	0.22% (inactive)	–
CC1CCc2cc(F)cc3c(=O)c(C(=O)O)cn1c23 (stereo not given)	-0.156% [at 46 µM] (inactive)	–
CN(c1nccc(=O)[nH]1)C1CCN(c2nc3ccccc3n2Cc2ccc(F)cc2)CC1	-0.0057% [at 46 µM] (inactive)	–
Cc1cccc(C(C)(C)C)c1O	0.175% (inactive)	–
C=Cc1c(C)c2cc3[nH]c(cc4nc(cc5nc(cc1[nH]2)C(C)=C5CCC(=O)O)C(CCC(=O)O)=C4C)c(C)c3C=C	-0.0183% [at 46 µM] (inactive)	–
CCCCCC/C=C/C=O	0.0873% (inactive)	–
NC(=S)N/N=C/c1cccnc1	0.0513% [at 46 µM] (inactive)	–
Nc1nc(N)c2nc(CNc3ccc(C(=O)N[C@@H](CCC(=O)O)C(=O)O)cc3)cnc2n1	–	inactive
CCOc1cc(OCC)c(C(=O)CCC(=O)O)cc1OCC	-0.262% [at 46 µM] (inactive)	–
